HT1080 IDH1KD tx = toxicity to HT-1080 IDH1 knockdown cells (counter line); AID 686971; HT-1080 IDH1 knockdown viability, ATP luminescence, 48 h; hit rate 2% among 360,000; Potency, µM (doses to about 46.1 µM), without a hit: top-dose activity, negative = toxicity, usual class: cytotoxic;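 further: 0% = DMSO wells and -100% = cell-free medium wells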
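In this qHTS, HT-1080 cells depleted of IDH1 are exposed for 48 h at 37 °C to compound titrations. Toxicity is scored from CellTiter-Glo luminescence, with DMSO as full viability and medium alone as none.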
KB-V1 cytotox = kills drug-selected multidrug resistant KB-V1 cells. KB-V1 MDR cells viability, CellTiter-Glo, 72 h. Potency, µM (doses to about 46.1 µM), hits mostly cytotoxic. hit rate 3.4% among 400,000. AID 1347076; further: nearly all actives have a fitted effect of over 60% in size
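Readout: CellTiter-Glo luminescence, 10 min after addition. Cells: KB-V1 MDR subline, 72 h at 37 degrees C with compound. Analysis: corrected, normalized data fitted to concentration-effect curves.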
KB-3-1 cytotox = kills parental KB-3-1 adenocarcinoma cells | Potency, µM (highest dose often 46.1 µM), actives largely listed as cytotoxic | AID 1347075 | KB-3-1 viability, CellTiter-Glo ATP luminescence, 72 h | hit rate 1.4% among 400,000; further: nearly all actives have a fitted effect of over 60% in size
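72 h, 37 °C compound treatment of KB-3-1 parental cells; CellTiter-Glo added, 10 min, luminescence read. Data corrected against DMSO-only plates and normalized before curve fitting.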
TDP1 cell noCPT = qHTS for Inhibitors of human tyrosyl-DNA phosphodiesterase 1 (TDP1): qHTS in cells in absence of CPT. DT40 Tdp1-/- hTDP1 cells, no CPT, ATP luminescence, 48 h. Potency, µM (highest dose often 46.2 µM), for the others: top-dose activity change, negative = growth inhibition, hits mostly inhibitors. hit rate 15% among 420,000. AID 686978, 2013; further: nearly all actives have a fitted effect of over 55% in size
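Chicken DT40 Tdp1-/- cells complemented with human TDP1, screened without camptothecin (DMSO vehicle only), 400 cells/well. Compounds pin-transferred, cells incubated at 37 °C for at least 48 hr. Growth read as ATP-dependent luminescence (CellTiter-Glo, 30 min at RT).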
HT1080NT lethal = kills 2HG-producing HT-1080-NT fibrosarcoma cells. HT-1080-NT fibrosarcoma viability, CellTiter-Glo ATP luminescence, 48 h. Potency, µM (series often up to 46.1 µM), without a hit: at the top dose activity, negative = less viability, most hits filed as cytotoxic. AID 686970. hit rate 1.6% among 360,000;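 further: NT is the 2HG producing partner of a matched IDH1 knockdown line; 0% = DMSO-treated cells and -100% = media-only wells without cells; nearly all actives have a fitted effect of over 55% in size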
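HT-1080-NT fibrosarcoma cells (2HG-overproducing), 750 cells/well in RPMI with 5% FBS, dosed after 2 h and incubated 48 h at 37C. CellTiter-Glo luminescence normalized to DMSO and no-cell wells; concentration-response curves fitted and classed.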
DT40 TDP1 CPT = DT40-hTDP1 cell growth loss with CPT; chicken DT40 Tdp1-/-;hTDP1 cells + 20 nM CPT, ATP luminescence, 48 h; Potency, µM (highest dose often 46.2 µM), without a hit: at the highest dose activity change, negative = growth inhibition, actives largely listed as inhibitors; hit rate 12% among 420,000; further: nearly all actives have a fitted effect of over 55% in size
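Cell growth measured by CellTiter-Glo luminescence after a minimum 48 h, 37 C compound exposure with 20 nM CPT in Tdp1-knockout DT40 cells stably expressing hTDP1, seeded 400/well; qHTS titration format.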
Starred values were filed as active, the others as inactive; i = inactive; ? = inconclusive; . = no result shown; [ ] = remark or other dose. This is a sample that favours compounds with a hit; in the whole collection about 19% have one here. The call rests on the fitted dose curve; in most records, active means well fitted curve in the direction sought with a large enough effect; inconclusive means small, poorly fitted or top-dose-only effect, or another doubt; inactive means no such curve, though single readings can be large; an effect the other way counts as inactive or inconclusive. Unless noted, on the % scale 0 is the no-effect control and ±100 the full control effect; potency means the concentration at half of the fitted maximal effect.

SMILES	HT1080 IDH1KD tx	KB-V1 cytotox	KB-3-1 cytotox	TDP1 cell noCPT	HT1080NT lethal	DT40 TDP1 CPT
COc1cccc(/C=C2\CCC(C3CCCC3)C2=O)c1OC (stereo not drawn)	-9%	i	i	?	-5%	?
CCCCN(CCCC)CCNC(=O)CSCc1ccc(C)cc1	-10%	i	i	21µM*	0%	26µM*
COC(=O)c1ccc2nc(C3CCCCC3)c(Cc3ccc(C)cc3)n2c1	?	i	i	23µM*	-21%	26µM*
CCc1nc(Sc2nc(C)cc(C)n2)c2oc3ccccc3c2n1	?	16µM*	?	21µM*	?	?
CCOC(=O)c1ccc(OS(=O)(=O)c2ccccc2)c(OC)c1	-16%	i	i	?	-3%	21µM*
COCCNC(=O)/C(C#N)=C/c1ccc(-c2ccc(S(=O)(=O)N3CCOCC3)cc2)o1	-8%	i	i	?	16%	?
COCC(=O)N1CCC2(CCCN(Cc3ccc(C#N)cc3)C2)CC1	.	.	.	0%	.	4%
CCOc1cccc(C(=O)N(Cc2ccc(F)cc2)Cc2ccco2)c1	.	.	.	16µM*	.	23µM*
CC1CCCCC1Nc1ncnc2sccc12 (stereo not drawn)	-5%	i	i	?	-5%	18µM*
C/C(=N\OCC(=O)N/N=C/c1ccccc1)c1cccs1	14%	i	i	5%	12%	-12%
O=C(Nc1ccc2oc(=O)ccc2c1)c1ccc(-c2cccc([N+](=O)[O-])c2)o1	8.2µM*	i	26µM*	7.3µM*	10µM*	8.2µM*
COC(=O)c1ccc2c(c1)S(=O)(=O)NC(=NCc1ccco1)S2	0%	i	i	-24%	5%	5%
CC1CCCC(NC(=O)c2ccc3snnc3c2)C1C (stereo not drawn)	0%	i	i	?	0%	?
C=CCC[C@H](Cc1ccc(F)cc1)C(=O)OC[C@@H](NC(=O)[C@H](CC=C)CC(=O)NCCO)c1ccccc1	12%	i	i	?	0%	21µM*
CCc1ccc(-n2cc(-c3ccc([N+](=O)[O-])cc3)[nH]c2=S)cc1	-8%	i	i	-5%	0%	3%
CCOc1ccc(NC(=O)Cn2c(=O)n(CCc3ccccc3)c(=O)c3c4c(sc32)CCCC4)cc1	.	i	i	-29%	.	4%
CCCN(CCC)C(=O)Cn1c(=O)n(-c2cccc(OC)c2)c(=O)c2c(C)c(C(=O)N(C)C)sc21	.	.	.	-3%	.	-8%
O=C(CN1CCN(Cc2ccc(F)cc2)CC1)Nc1nc2ccccc2s1	-3%	i	i	26µM*	-9%	-28%
COc1ccc(N2CCN(C(=O)c3cccc(S(=O)(=O)N4CCCc5ccccc54)c3)CC2)cc1	-13%	i	i	?	-11%	?
Cc1ccc(C(=O)NC(=S)Nc2ccc(S(=O)(=O)N3CCN(C)CC3)cc2)cc1	0%	23µM*	i	21µM*	-11%	16µM*
COc1ccc(Oc2ccc(/C=N/NC(=O)c3cccnc3)cc2[N+](=O)[O-])cc1	?	i	i	21µM*	?	?
C[C@@H]1CN([C@H](C)CO)C(=O)c2cc(NC(=O)Nc3ccc4c(c3)OCO4)ccc2O[C@H]1CN(C)Cc1ccncc1	1%	i	i	-19%	1%	5%
O=[N+]([O-])c1cc(-c2nc3nc4ccccc4nc3n2CCc2ccccc2)cc([N+](=O)[O-])c1	18%	i	i	?	0%	19%
CN(C)c1ccc(-c2ccnc3c2CC(C)(C(=O)Nc2cccc(N(C)C)c2)O3)cc1 (stereo not drawn)	12%	i	i	-22%	17%	?
CN(C)c1ccc(C(CNC(=O)COc2ccc(Cl)cc2)N2CCCC2)cc1 (stereo not drawn)	2%	i	i	?	-14%	?
SMILES	HT1080 IDH1KD tx	KB-V1 cytotox	KB-3-1 cytotox	TDP1 cell noCPT	HT1080NT lethal	DT40 TDP1 CPT
COc1ccc(-c2nc3nc(C)cc(Nc4ccc(C(C)=O)cc4)n3n2)cc1	.	?	?	15µM*	.	?
Cc1cc(C(=O)CSc2nnc(-c3cccc(F)c3)n2N)c(C)n1Cc1ccc2c(c1)OCO2	-16%	2.6µM*	?	23µM*	-4%	15µM*
CC(O)(c1ccccc1)c1nc(-c2ccccc2)cs1 (stereo not drawn)	?	i	i	?	?	21µM*
NNC(=S)Nc1ccccc1Cl	?	i	i	7.3µM*	?	?
COc1ccc(NC(=O)c2ccc(NC(=O)CN3CCC(C(N)=O)CC3)cc2)cc1	12%	?	i	-4%	1%	11%
COc1ccc(CNc2cccc3[nH]c(C(F)(F)F)nc23)cc1OC	28%	i	i	21µM*	8%	?
CCOc1ccc(C2C(C#N)=C(C)NC3=C2C(=O)c2ccccc23)cc1 (stereo not drawn)	-12%	?	i	15µM*	10%	21µM*
COc1ccc(N2CCN(C(=S)Nc3cc(C)ccc3C)CC2)cc1	16%[9.24 µM]	i	i	-11%	?	-9%
CCCc1cc(=O)[nH]c(SCC(=O)c2cc(C)n(C(C)COC)c2C)n1 (stereo not drawn)	-6%	i	i	-9%	1%	0%
COc1ccc(NC(=O)CN(C)C(=O)c2ccccc2CCc2ccccc2)cc1	-3%	i	i	-25%	-8%	-21%
O=C1NC[C@H](Cc2ccc(O)cc2)N(C[C@@H]2CCCN2C[C@H](Cc2ccccc2)N2C[C@H](Cc3ccc(O)cc3)N(CC3CCCCC3)C(=O)C2=O)C1=O	-2%	i	i	?	-20%	?
COc1ccc(NC(=O)CC(c2ccc(F)cc2)c2ccc(OC(C)C)cc2)cc1 (stereo not drawn)	-19%	?	i	21µM*	-13%	?
CC1(C(=O)NS(=O)(=O)Cc2cccc(Cl)c2)CCN1C(=O)C/C=C/c1ccccc1 (stereo not drawn)	29%	i	i	-25%	2%	-8%
O=C(CSc1nnc(COc2ccc(Cl)cc2)o1)N1c2ccccc2CCc2ccccc21	?	i	i	15µM*	-22%	?
CC1(c2ccc3ccccc3c2)NC(=O)N(CC(=O)N2CCN(c3ccccc3O)CC2)C1=O (stereo not drawn)	0%	?	i	13µM*	-6%	?

Compound activity (PubChem)
